The subject of experiment [1] is Human papillomavirus type 1a protein E7 (residues 44-93). Description: HPV1a E7 fragment binders on microarrays, primary screen, biochemical, small-molecule microarray, residues 44-93, 635 nm fluorescence (AID 1108).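 Also: E7 fragment applied at 1 µg/mL in TBST for 1 h at 4 C; score combines spot fluorescence with its signal to noise ratio.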 The following applies: small-molecule microarray binding, fluorescence 635 nm; higher = more signal.
Experiment [2] can be described thus: modulators of HCV replicon luciferase signal, primary screen, HCV replication inhibitor project, Huh7 cells, luciferase reporter (AID 1109).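 Also: huh7 hepatoma cells harbouring a luciferase neomycin HCV replicon reporter; luciferase luminescence as measure of HCV replicon replication; test concentration not given here.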 The following applies: 48 h, higher = more signal. In general terms: A replicon is a self-replicating genome or part of one, used to study replication in cells.
Experiment [3] concerns the target Left-right determination factor 2 (Homo sapiens) (UniProt O00292). Description: LEFTY2 binders on small-molecule microarrays, primary screen, biochemical, small-molecule microarray, 635 nm fluorescence scan (AID 1110). To be noted: LEFTY2 binding, higher = more signal.
In experiment [4] the target is Calmodulin-1 (Homo sapiens) (UniProt P0DP23). Description: CALM1 binders on microarrays, EGTA buffer, profiling panel, biochemical, small-molecule microarray, Cy5-labelled CALM1 (AID 1111).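 Also: labelled calmodulin applied in Tris saline Tween buffer holding calcium plus EGTA and DTT.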 To be noted: Cy5-CALM1 binding fluorescence, higher = more signal.
The target is the same in experiment [5]. The experiment can be described thus: calcium-bound CALM1 binders on microarrays, profiling panel, artefact control for SMM control-protein annotation, biochemical, small-molecule microarray, Cy5-labelled CALM1, plus calcium (AID 1112).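 Also: score merges spot fluorescence with signal to noise from triplicate slides.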 To be noted: Cy5-CALM1 binding fluorescence, higher = more signal.
A short description of experiment [6]: small-molecule microarray binders of probe aWnt5a, primary screen, biochemical, biotinylated probe, 635/667 nm fluorescence (AID 1113).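 Also: score merges 667 nm fluorescence intensity with signal-to-noise per printed feature.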 To be noted: higher = more signal.
Experiment [7] in a line: small-molecule microarray binders of probe aShh, primary screen, biochemical, biotinylated probe, 635/667 nm fluorescence (AID 1114).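 Also: probe is biotin-labelled aShh protein from a stem cell growth factor screen; measures binding of labelled protein to compounds printed on the slide; score merges feature fluorescence at 667 nm with signal-to-noise.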 To be noted: higher = more signal.
Experiment [8] is described as follows: small-molecule microarray binders of probe aNog, primary screen, biochemical, biotinylated probe, 635/667 nm fluorescence (AID 1115).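 Also: probe is biotinylated aNog protein used at 0.15 µg/mL for 1 h at 4 C; z-score combines 667 nm fluorescence of each spot with its signal to noise.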 To be noted: higher = more signal.
For experiment [9], the target named is Torsin-1A-interacting protein 1 (Homo sapiens) (UniProt Q5JTV8). Description: LAP1 binders from COS7 cell lysate, primary screen, small-molecule microarray, 635/667 nm fluorescence (AID 1116). To be noted: COS7-hLAP1 lysate binding, 635 nm fluorescence, higher = more signal.
Torsin-1A-interacting protein 1 (Homo sapiens), sequence (Q5JTV8 whole entry, looked up): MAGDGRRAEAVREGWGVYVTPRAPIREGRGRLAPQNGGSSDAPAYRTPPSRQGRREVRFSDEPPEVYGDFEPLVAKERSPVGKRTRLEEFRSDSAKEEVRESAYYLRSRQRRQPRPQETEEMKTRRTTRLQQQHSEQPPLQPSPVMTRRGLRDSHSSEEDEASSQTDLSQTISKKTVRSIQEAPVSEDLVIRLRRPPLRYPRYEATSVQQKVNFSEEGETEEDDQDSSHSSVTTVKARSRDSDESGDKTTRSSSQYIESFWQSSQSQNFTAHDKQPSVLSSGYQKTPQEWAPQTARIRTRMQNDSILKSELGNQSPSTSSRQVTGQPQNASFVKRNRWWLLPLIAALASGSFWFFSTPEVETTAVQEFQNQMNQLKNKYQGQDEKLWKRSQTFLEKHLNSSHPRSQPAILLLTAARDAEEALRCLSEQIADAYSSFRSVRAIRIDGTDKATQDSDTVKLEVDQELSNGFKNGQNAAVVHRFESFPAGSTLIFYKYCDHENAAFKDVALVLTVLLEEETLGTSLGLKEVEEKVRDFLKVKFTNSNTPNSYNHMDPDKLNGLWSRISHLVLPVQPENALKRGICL
Experiment [10] addresses Alpha-bungarotoxin (Bungarus multicinctus) (UniProt P60615). Description: alpha-bungarotoxin binders on microarray, profiling panel, artefact control for SMM control protein annotation, biochemical, small-molecule microarray, Alexa647 label, 635/667 nm fluorescence (AID 1117). To be noted: alpha-BTX-A647 binding fluorescence, higher = more signal.
In another experiment the target is Albumin (Bos taurus) (UniProt P02769). Description: bovine serum albumin binders on microarray, profiling panel, artefact control for SMM control protein annotation, biochemical, small-molecule microarray, Alexa647 label, 635/667 nm fluorescence (AID 1118).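 Also: score merges 667 nm emission intensity and signal-to-noise per printed compound spot.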 To be noted: BSA-A647 binding, fluorescence 635 nm, higher = more signal.
Albumin (Bos taurus), sequence (P02769 whole entry, looked up): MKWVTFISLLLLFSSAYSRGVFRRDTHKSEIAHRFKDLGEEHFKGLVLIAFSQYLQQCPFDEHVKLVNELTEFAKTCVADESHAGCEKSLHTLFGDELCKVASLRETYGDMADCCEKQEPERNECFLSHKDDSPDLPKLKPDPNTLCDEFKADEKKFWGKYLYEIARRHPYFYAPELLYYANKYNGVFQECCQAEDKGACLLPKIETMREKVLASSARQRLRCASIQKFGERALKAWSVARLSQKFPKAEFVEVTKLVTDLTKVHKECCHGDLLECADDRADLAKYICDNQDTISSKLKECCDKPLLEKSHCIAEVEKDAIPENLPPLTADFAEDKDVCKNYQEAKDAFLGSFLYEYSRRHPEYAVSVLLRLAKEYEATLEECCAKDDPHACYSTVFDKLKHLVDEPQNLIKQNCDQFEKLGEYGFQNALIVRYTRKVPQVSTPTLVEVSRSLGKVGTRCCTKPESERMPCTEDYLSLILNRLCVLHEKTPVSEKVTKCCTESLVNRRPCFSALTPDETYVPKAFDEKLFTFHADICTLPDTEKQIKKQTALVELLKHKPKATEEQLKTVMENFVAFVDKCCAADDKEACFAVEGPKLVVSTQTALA
Experiment [11] is described as follows: small-molecule microarray binders of probe aXIP, primary screen, biochemical, NeuroSMM set, 635/667 nm fluorescence (AID 1119).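 Also: probe is the protein aXip251-270 applied at 1 µg/mL to compound-printed slides; binding of probe to printed compounds measured as 667 nm fluorescence plus signal to noise.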 The following applies: higher = more signal, called active from +8 up or from −8 down.
Experiment [12] in a line: small-molecule binders of probe aNOTCH3, primary screen, biochemical, small-molecule microarray, 635/667 nm fluorescence (AID 1120).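 Also: probe is a biotin-tagged antibody raised against NOTCH3 rather than NOTCH3 protein; score merges spot fluorescence near 667 nm with spot signal to noise.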 The following applies: higher = more signal.
The nature of experiment [13]: small-molecule binders of probe aNOTCH2, primary screen, biochemical, small-molecule microarray, 635/667 nm fluorescence (AID 1121).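 Also: score merges feature fluorescence read at 667 nm with its signal to noise.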 To be noted: higher = more signal.
For experiment [14], the target named is Carbonic anhydrase 2 (Homo sapiens) (UniProt P00918). Description: CAII small-molecule binders, profiling panel, biochemical, small-molecule microarray, Alexa647-labelled CAII (AID 1122). The following applies: CAII-A647 binding fluorescence, higher = more signal.
Experiment [15] is described as follows: COS7 lysate on small-molecule microarray, probe aHis, 635 nm (AID 1123).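 Also: z-score combines 667nm fluorescence intensity with signal-to-noise per printed compound spot.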 The following applies: COS7 cell lysate, fluorescence, higher = more signal.
Experiment [16] can be described thus: compound binding in COS7 lysate, probe aLAP1, primary screen, cell lysate, small-molecule microarray (AID 1124).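 Also: lysate comes from COS7 cells expressing LAP1 and is applied at 0.3 µg/mL; score merges spot fluorescence near 667 nm with signal-to-noise over triplicate slides.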 The following applies: probe aLAP1, fluorescence, higher = more signal.
The test system of a further experiment is Sam68 (KHDRBS1). The experiment can be described thus: Sam68 small-molecule binders, primary screen, biochemical, small-molecule microarray, 635 nm fluorescence (AID 1125).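 Also: score merges 667 nm channel intensity with signal to noise over triplicate slides.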 To be noted: small-molecule microarray binding, higher = more signal.
The test system of experiment [17] is Chordin-like protein 2 (CHRDL2). The experiment can be described thus: CHRDL2 small-molecule binders, primary screen, biochemical, small-molecule microarray, 635 nm fluorescence (AID 1126).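 Also: printed compound slides probed with Chrdl2 protein at 4 µg/mL for 1 h at 4 C; score merges 667 nm emission intensity with signal to noise over three replicate slides.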 To be noted: small-molecule microarray binding, fluorescence 635 nm; higher = more signal.
In experiment [18] the target is Concanavalin-A (Canavalia ensiformis) (UniProt P02866). The experiment can be described thus: ConA small-molecule binders, primary screen, artefact control for SMM control protein annotation, biochemical, small-molecule microarray, Alexa647 label, 635 nm (AID 1127).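 Also: z combines 667 nm emission intensity with signal-to-noise across three replicate slides.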 To be noted: ConA-A647 binding fluorescence, higher = more signal.
Concanavalin-A (Canavalia ensiformis), sequence (P02866 whole entry, looked up): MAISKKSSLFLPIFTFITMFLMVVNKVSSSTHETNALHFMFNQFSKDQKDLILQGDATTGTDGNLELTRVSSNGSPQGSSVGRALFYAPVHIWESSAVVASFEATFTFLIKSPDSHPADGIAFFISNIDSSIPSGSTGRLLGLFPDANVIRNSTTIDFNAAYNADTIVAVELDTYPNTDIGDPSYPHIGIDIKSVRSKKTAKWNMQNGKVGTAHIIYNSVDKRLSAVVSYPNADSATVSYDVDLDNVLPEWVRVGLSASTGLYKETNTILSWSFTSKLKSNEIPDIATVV

Structures are written as SMILES. The source made the active and inactive calls.

Alpha-bungarotoxin (Bungarus multicinctus), sequence (P60615 whole entry, looked up): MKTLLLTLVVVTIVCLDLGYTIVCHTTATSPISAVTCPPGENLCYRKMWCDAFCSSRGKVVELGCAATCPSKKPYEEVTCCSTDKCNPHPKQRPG
Left-right determination factor 2 (Homo sapiens), sequence (O00292 whole entry, looked up): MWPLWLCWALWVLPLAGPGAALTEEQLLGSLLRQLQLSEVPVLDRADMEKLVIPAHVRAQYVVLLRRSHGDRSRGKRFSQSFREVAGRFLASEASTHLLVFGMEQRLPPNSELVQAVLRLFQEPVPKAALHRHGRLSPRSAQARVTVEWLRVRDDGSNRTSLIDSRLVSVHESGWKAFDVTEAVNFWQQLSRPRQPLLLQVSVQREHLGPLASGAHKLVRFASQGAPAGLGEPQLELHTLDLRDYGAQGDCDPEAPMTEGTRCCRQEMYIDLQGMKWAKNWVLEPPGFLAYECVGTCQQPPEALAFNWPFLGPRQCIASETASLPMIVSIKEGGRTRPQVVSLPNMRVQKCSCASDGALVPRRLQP

In the case of `C=CCOC(=O)[C@H]1[C@@H]2C(=O)O[C@@H](c3ccccc3)[C@@H](c3ccccc3)N2[C@@H](c2ccc(OCCOC(=O)[C@H]3C[C@H]4C(=O)N[C@@H](CCCCN(C)C)C(=O)N4[C@H]3c3cccc(OCCO)c3)cc2)[C@]12C(=O)Nc1ccc(I)cc12`, the composite z-score in experiment [1] was 1.4; in experiment [3], 0.713; in experiment [4], -0.0131; in experiment [5], -0.12; in experiment [6] it was 0.108; in [7] it was 0.0671. Besides, the composite z-score in [8] is 1.18; in experiment [9], 0.811; in [10], 1.27; with Albumin (Bos taurus) it was -0.427; in experiment [12] it was 0.0306; in [13] it was -0.154. Moreover, the composite z-score in experiment [14] was 0.228; in [15], 0.986; in experiment [16], -0.0143; with Sam68 (KHDRBS1) it was 1.3; in experiment [17], 1.39; in experiment [18] it was 1.12. The z-score in experiment [2] is -2.45. The composite Z-score in experiment [11] was 0.715 (inactive).
As to `COCC(=C=CC[C@@H](O)c1ccc(OCCO)cc1)C[C@@H](O)c1ccccn1`, the composite z-score in [1] was 0.518; in experiment [3] it was 0.33; in [4] it was -0.336; in [5], -0.125; in experiment [6], 0.0173; in experiment [7], 0.227. In addition, the composite z-score was -0.0184 in experiment [8]; 0.407 in [9]; 0.338 in experiment [10]; 0.762 with Albumin (Bos taurus); -0.0947 in experiment [12]; -0.157 in experiment [13]. The composite z-score in experiment [14] was 0.532; in experiment [15], 0.528; in experiment [16], -0.517; in the experiment on Sam68 (KHDRBS1), 0.472; in experiment [17], 0.141; in experiment [18] it was 0.403. The z-score in experiment [2] was -1.24. The composite Z-score in [11] is -0.628 (inactive).
On to `COC(=O)[C@H](Cc1ccccc1)N[C@H](/C=C/C1CC1)[C@@H](O)Cc1ccccc1`, for which the composite z-score in [1] is -0.636; in experiment [3] it was -0.276; in experiment [4] it was -0.595; in experiment [5], -1.08; in [6], -0.237; in experiment [7], 0.14. Besides, the composite z-score was -0.34 in experiment [8]; 0.627 in [9]; -0.696 in experiment [10]; -0.115 with Albumin (Bos taurus); 0.392 in experiment [12]; -0.193 in experiment [13]. Besides, the composite z-score was -0.36 in experiment [14]; 0.369 in experiment [15]; -0.309 in experiment [16]; -0.56 in the experiment with Sam68 (KHDRBS1); -0.318 in experiment [17]; -0.811 in [18]. The z-score in [2] is -1.02. The composite Z-score in experiment [11] is 0.448 (inactive).
Consider `CC(=CC1CCCCC1)[C@@H](NC(=O)c1cccnc1)c1ccc(-c2ccccc2)cc1`, for which the composite z-score was 0.0493 in experiment [1]; -0.405 in [3]; 0.139 in experiment [4]; 0.735 in experiment [5]; -0.13 in experiment [6]; -0.0403 in [7]. For the same compound, the composite z-score in experiment [8] was 0.747; in experiment [9], -0.217; in experiment [10], -0.124; with Albumin (Bos taurus), 0.513; in experiment [12], -0.118; in experiment [13] it was -0.0665. Besides, the composite z-score in experiment [14] was 0.0804; in [15], 1.24; in [16], -0.264; with Sam68 (KHDRBS1), -0.649; in experiment [17], -0.531; in experiment [18] it was 0.132. Moreover, in experiment [2], the z-score is -2.14. In experiment [11], the composite Z-score was -0.8 (inactive).
For `COc1ccc([Si](C)(C)[C@H]2[C@H](CC(=O)N3CCC[C@H]3CO)O[C@@]3(C(=O)N(Cc4cccc(N5CCOC5=O)c4)c4ccccc43)[C@@H]2C)cc1`, the composite z-score in [1] was 1.23; in experiment [3], 1.05; in [4] it was -0.133; in [5], -0.834; in [6] it was -0.124; in experiment [7], -0.0553. The composite z-score in [8] was 0.0258; in experiment [9] it was 0.368; in [10] it was 1.58; in the experiment with Albumin (Bos taurus), -0.185; in experiment [12] it was -0.095; in experiment [13], -0.151. Further, the composite z-score in experiment [14] amounted to 0.334; in [15] it was 0.626; in experiment [16] it was 0.218; in the experiment on Sam68 (KHDRBS1), 1.26; in [17], 1.36; in experiment [18], 0.996. In [2], the z-score is -2.44. Further, in experiment [11], the composite Z-score was -0.0054 (inactive).
Consider `[N-]=[N+]=Nc1ccccc1C[C@]1(C(=O)NCC(O)CO)N=C(c2ccc(OCCCO)cc2)O[C@H]1c1ccccc1` (stereo not given in full), for which the composite z-score in experiment [1] is 1.45; in experiment [3] it was -1.32; in [4], 1.89; in experiment [5], 0.496; in [6], -0.0924; in [7] it was -0.0709. Moreover, the composite z-score in experiment [8] was -0.492; in [9], 0.954; in experiment [10] it was 0.903; with Albumin (Bos taurus), 0.927; in experiment [12], 0.298; in experiment [13] it was -0.14. Besides, the composite z-score in experiment [14] is 0.629; in experiment [15] it was 2.83; in [16], 0.132; with Sam68 (KHDRBS1), 1.09; in [17] it was -1.5; in experiment [18] it was 0.197. Also, the z-score in experiment [2] is -0.962. The composite Z-score in experiment [11] is 0.102 (inactive).

These data come from PubChem BioAssay.
